The whole screen tested about 69,000 compounds, of which about 8,600 (12%) showed an effect of 50% or more. This excerpt belongs to a sample that is enriched for strong results.

The assay relates to Plasmodium berghei. The assay is described as follows: Screen against P. berghei liver stage (PbLuc), transformed with Luciferase, at 10uM. The following applies: tested at 10 uM. It is filed as functional, HepG2.
For `CN(Cc1nc(C2CC2)no1)C(=O)C1COc2ccccc2C1` (stereo unspecified), the INHIBITION turned out to be -9.08%. Next, `c1cnc(N2CCC(NCc3cnc(C4CCC4)s3)CC2)nc1`: -22%; `Cc1noc(C)c1-c1ccc(C2CCCN2C(=O)c2cnn(C)c2)nc1` (stereo unspecified): -32.2%; `CC1(C)CNC(=O)c2nc(-c3ccccc3)[nH]c2C1`: 18.8%. Next, `Cc1cnn(CC2CCCN2Cc2cc(=O)n3cccc(C)c3n2)c1` (stereo unspecified): 42.9%; `CC(C)N(C(=O)Cn1c(-c2ccco2)cc2cccnc21)C(C)C`: 39.3%. Under `Cn1nc(Br)nc1Sc1ccccc1NC(=O)C1CC1` stands 37.4%. Consider `CC(=O)N1CCCC(Cc2cnc(C(=O)N3CCC(C)CC3)cn2)C1` (stereo unspecified), for which the INHIBITION was 6.32%. On to `CCN1CCN(C(C)CNC(=O)Nc2nc3ccccc3s2)CC1` (stereo unspecified), for which the INHIBITION amounted to 59.4%. Under `CC1CCC(NC(=O)CNC2(c3cccc(Br)c3)CCOCC2)CC1` (stereo unspecified) stands -7.46%; under `CN(CCNC(=O)Nc1cnn(C)c1)Cc1ccc(F)cc1`, 49.3%.

As for `CCOc1ccc([C@@H]2N[C@H](c3nccs3)Cc3ccsc32)cc1OC`, the INHIBITION was determined as 69.25%. Next, `Cc1ccc(N2CCC(NCc3cnc(C4CCC4)s3)CC2)nc1`: 34.7%.

Turning to `CO[C@H]1CCN(Cc2cccs2)[C@@H]2CN(Cc3ccncc3)C[C@H]12`, the INHIBITION is given as 61.3%. Next, `Cc1cccc(N(CCC(N)=O)C(=O)c2ccnc(C)n2)c1`: 50.5%. Under `CCc1nnc(CN(C)c2nccc(N3CCCC(O)C3)n2)o1` (stereo unspecified) stands 42.1%; under `Fc1ccc2[nH]c(C3CCCN3CCc3ccccn3)nc2c1` (stereo unspecified), 21.8%. Under `Cc1cnccc1CN(C)Cc1c[nH]nc1-c1ccc(F)cc1F` stands 18.6%; under `O=C(CCn1nc(C(=O)Nc2ccccc2)ccc1=O)Nc1nccs1`, 13.1%; under `COc1ccc(-c2noc(C3=NN(C)C(=O)CC3)n2)cc1OC`, -17.8%. `Cc1ccc(N2CCN(C(=O)COc3nccc(C)n3)CC2)nn1`: the INHIBITION is on record as 50.5%. For the compound `O=C(c1cc(C2CC2)nc2onc(-c3ccccc3)c12)N1CC(O)C1`, the INHIBITION came out at 44.3%. Next, `COCCN1C[C@@H]2[C@@H](OC)CCN(Cc3cccs3)[C@@H]2C1`: 16.8%; `Cc1nnc([C@@H]2CC[C@@H]3[C@@H](CCN3C3CCOCC3)O2)o1`: 60.3%. Next, `CCNc1cc2c(nn1)CCN(C(=O)c1ccnc(N(C)C)c1)C2`: 4.59%; `COCCCN(Cc1cnc(C2CCCCC2)nc1)C1CCN(C)CC1`: 49.4%.

On to `CN1CCN(C2CCN(CCOc3ccccc3F)CC2)C1=O`, for which the INHIBITION came to -22.9%. Next, `O=C(C1CC=CC1)N1C[C@H]2CN(Cc3ccncc3)C(=O)[C@H]2C1`: 56.6%; `O=C(O)C1CCCN(C(=O)CCn2ccc3c(Br)cccc32)C1` (stereo unspecified): 34.2%; `O=S1(=O)c2ccccc2C(O)CN1CCO` (stereo unspecified): -5.77%.

Regarding `Cc1ccccc1-n1cc(-c2ccnc(NC(CO)C(C)C)n2)cn1` (stereo unspecified), the INHIBITION is on record as 95.7%. Next, `O=C(C[S+]([O-])Cc1cccc(C(F)(F)F)c1)NC1CCCC1` (stereo unspecified): 21.9%; `CCc1nccn1C1CCCN(C(=O)CCCc2ccccn2)C1` (stereo unspecified): -6.14%. Under `CCN1C[C@H]2[C@@H](C1)N(C(=O)Cc1ccsc1)CC[C@H]2OC` stands -9.74%; under `CC(C)(C)c1ncc(C(=O)NCCNc2ncccn2)s1`, -39.3%; under `Cc1cc2nc(C3CCCCC3)c(-c3ccnc(NCCO)n3)cn2n1`, 20.4%. Next, `Cc1oncc1C(=O)N1CCC2(CC1)CC(N1CCOCC1)C2`: -15.9%; `CN(Cc1ccon1)C(=O)C1CC(=O)N(Cc2cccnc2)C1` (stereo unspecified): -49.3%; `COc1ccnc(N2CCN(CC(O)CN3CCOCC3)CC2)n1` (stereo unspecified): 4.52%. For `Cc1occc1C(=O)N1C[C@@H]2OCCN(c3ncccn3)[C@@H]2C1`, the INHIBITION was 11.5%. `CN1CCCN(c2nccc(-c3c[nH]c4ccc(Br)cc34)n2)CC1`: the INHIBITION came out at 41.2%. Under `COc1cc(C(=O)Nc2nc(C)no2)ccc1OC1CCCC1` stands 29.7%. Next, `CCNC(=O)CN1CCc2c(Br)ccc(F)c2C1`: -18.3%; `Cc1ccoc1C1=NNC(=CN2CCn3c(C)nnc3C2)O1`: -21.7%.

`Cc1nnc(C2CCN(c3ncccn3)CC2)o1`: the INHIBITION is 25.8%. `CCn1c(NCc2ccc(OC)cc2)nc2c(C)nn(C)c2c1=O`: the INHIBITION is recorded as 13.5%. Next, `CC(C)c1nccn1C(C)C(=O)N1CCN(c2ccccc2Cl)CC1` (stereo unspecified): 64.6%. On to `CC(c1nnc(-c2cccs2)o1)N1CCc2cncnc2C1` (stereo unspecified), for which the INHIBITION came to -18.5%. As to `CC(=O)NCc1noc2c1CN(Cc1cccs1)CC2`, the INHIBITION is reported as 6.83%. Under `O=C(NC1CC1)N1CC[C@H](OCC2CC2)[C@@H]1Cc1cccnc1` stands 29%. Under `Cc1cc(C)c2c(C(=O)N(C)C)cc(-c3cnc(N)nc3)nc2c1` stands 5.91%.

For the compound `COc1cc(C2c3c(n[nH]c3C)N=C3COC(=O)C32)cc(Br)c1O` (stereo unspecified), the INHIBITION is recorded as 62.3%. Under `O=C1CCCN1Cc1ccc(C(=O)N2CCCC2c2cccs2)cc1` (stereo unspecified) stands 4.52%. As to `CCCc1nnc(NC(C)c2ccc(F)cc2)o1` (stereo unspecified), the INHIBITION amounted to 8.48%. As to `CNC(=O)NC(=O)C(C)N1CCCc2cc(OC)ccc2C1` (stereo unspecified), the INHIBITION is given as -25.1%. With `O=C(c1ccco1)N1CCc2onc(Cn3cccn3)c2C1`, the INHIBITION amounted to 21.5%. Take `Cc1cc2[nH]c(=O)oc2cc1S(=O)(=O)N1C[C@@H](N(C)C)[C@H](C(C)C)C1`: the INHIBITION is on record as 26.5%. Next, `c1ncn(CC2CCCN2Cc2csc(C3CCCCC3)n2)n1` (stereo unspecified): 23.5%; `CCC(Nc1nc(C)nc2onc(C)c12)c1cccs1` (stereo unspecified): 79.9%; `c1cncc(CN2CCC(c3ccnc4nccn34)C2)c1` (stereo unspecified): 19.99%.

For the compound `CO[C@@H]1CN(c2ccccc2)S(=O)(=O)[C@@]12CCN(C)C2`, the INHIBITION is on record as 32.1%. Under `Cc1nn(CN(CC(C)C)C2CC2)c(=O)c2noc(C)c12` stands -199%; under `CCn1ncnc1C(C)Nc1cc(C2CCNCC2)nc(C)n1` (stereo unspecified), -63.5%. Next, `CCCS(=O)(=O)NC(C)c1cccc(-n2cccn2)c1` (stereo unspecified): 29.3%; `O=C(C1CC(=O)N(c2ccccc2Br)C1)N1CCCCCC1` (stereo unspecified): 21.8%; `CCOc1ccc(CNCCCn2ccnc2)cc1Cl`: -32.1%. Under `NC1CCC(n2cc(C(=O)N[C@H]3CCCc4ccccc43)nn2)CC1` (stereo partly specified) stands 16.6%; under `Cc1cc(N2CCN(C3CCSCC3)CC2)n2nc(C)c(C)c2n1`, 51.4%; under `CC(Cn1cccn1)NC(=O)N(C)Cc1ccc(C(N)=O)cc1` (stereo unspecified), 14.3%.

Consider `Cc1nc(-c2ccc(F)cc2)nc2c1CCN(C(=O)CN(C)C)CC2`, for which the INHIBITION is listed as 37.9%.

Consider `O=C(c1cc2c(s1)CCOC2)N1CCCC1Cn1cccn1` (stereo unspecified), for which the INHIBITION is given as 8.64%. Under `Cc1cnc(C)c(N2CCC(c3nnc(CN(C)C)n3C3CC3)CC2)n1` stands 77.8%.

For `COc1ccc(C2=CCN(C(=O)C3CCS(=O)(=O)C3)CC2)cc1` (stereo unspecified), the INHIBITION is 59.4%. Under `Cc1cc(NC(C)c2nncn2C2CCCC2)n2nc(C)c(C)c2n1` (stereo unspecified) stands 32.1%; under `CNc1cncc(C2CCCN2Cc2cccc(C)n2)n1` (stereo unspecified), 45.6%; under `Cc1cc(CN2C[C@@H](N3CCN(C)CC3)[C@H]3OCCC[C@H]32)oc1C`, -30%. Under `Cc1ccc(C2CCCN(C(=O)c3cnn(C)c3)C2)nc1` (stereo unspecified) stands 3.91%. Next, `CCCC(NC(=O)c1cc(C)ccc1O)c1nnn[nH]1` (stereo unspecified): 34.6%; `CC(=O)N1CC[C@H]2OCC[C@@H](C(=O)Nc3cccnc3C)[C@@H]2C1`: -1.28%; `O=C(NCc1cccnc1N1CCCCC1)c1ccc2cc[nH]c2c1`: 2.7%.

As to `Cc1csc(NC(=O)[C@@H]2C[C@H]3[C@H](CCN3c3ncccn3)O2)n1`, the INHIBITION is on record as -16.2%. Next, `CC(OCC(F)(F)F)C(=O)N1CCCC1` (stereo unspecified): -1.37%; `Cc1nc(CSCCC(=O)NCc2ccc(-n3cncn3)nc2)cs1`: 16.8%. Take `CCN(Cc1nc(-c2ccco2)no1)Cc1cccc2c1OCO2`: the INHIBITION was 55%. Under `NC(=O)c1ccc(OCCCN2CCC3(CC2)OCCCC3O)cc1` (stereo unspecified) stands 47.6%; under `CC[C@H](Cn1ncc2ccccc2c1=O)NC(=O)c1cnc(C)cn1`, 1.62%. Next, `CCC(=O)N1CCN(c2nc(C)nc3c(C)nn(C)c23)CC1`: 27.5%. As for `Cc1cccc(C(=O)N2CCN(c3ccc(-n4cccc4)nn3)CC2)c1`, the INHIBITION came to 51.5%. Under `COCCN(Cc1ccccn1)Cc1sccc1C` stands 15.2%; under `COCCN1CCCn2cnc(CN(C)C(C)C)c2C1`, 21.7%; under `CN(C)CCn1nc(C2CCN(Cc3ccccc3)C2)c2cccnc21` (stereo unspecified), 28.3%. `CC(C)c1cc(CN2CCC(N)CC2)no1`: the INHIBITION came to 76.8%.

On to `O=C(Cn1cnc2ccccc2c1=O)Nc1cc(C2CC2)n[nH]1`, for which the INHIBITION is listed as 89.4%. Under `CN(c1nccc(-c2cnc3sc(Cl)cn3c2=O)n1)C1CCCCC1` stands 38.2%; under `CCCS(=O)(=O)CCN1CCN(c2cc(F)ccc2F)CC1`, 25.2%; under `CCc1ccc(S(=O)(=O)Nc2cn(C)cc(Br)c2=O)cc1`, 25.3%.

As for `Cc1nc(CN2CCCCC2CCc2cccs2)co1` (stereo unspecified), the INHIBITION is 24.9%. Under `COC(=O)[C@H]1C[C@@H](O)CCN1S(=O)(=O)c1cc(C)c(Cl)cc1C` stands 60.2%. Turning to `COc1ccc(F)cc1C(=O)N(C)[C@@H]1CC[C@@H](O)[C@@H]1O`, the INHIBITION came to -42%. Under `Cn1cc(CN2CCCC23CCN(C(=O)c2ccccn2)CC3)cn1` stands -17.1%; under `CCCc1n[nH]c(C2CN(C(=O)CCCn3ccnc3)CCO2)n1` (stereo unspecified), -18.9%; under `Cc1nc(C(=O)N2CCCC(c3cccc(-n4ccnc4)n3)C2)co1` (stereo unspecified), 29.6%. Under `c1cc2c(cc1CSCc1noc(C3CC3)n1)OCCO2` stands 74.3%. Under `Cc1cc(C)c(-n2cc(CCO)cn2)cc1C` stands -50.3%.

As for `CCN(CC)c1ccc(C(=O)N2C[C@H]3CC[C@@H](C2)N(CCOC)C3)cc1`, the INHIBITION is reported as 25.4%. For `CCN(C)c1ccc(CNC(=O)CCn2cc(C)cn2)cc1F`, the INHIBITION is given as 12.8%.
